According to ChEMBL document CHEMBL2218924, “A broad activity screen in support of a chemogenomic map for kinase signalling research and drug discovery” (Biochem J, 2013):

Columns and labels:
[1] = biological target: Insulin-like growth factor 1 receptor (Homo sapiens) (UniProt P08069); details: at 10 µM
[2] = biological target: T1, Protein kinase C zeta type (Homo sapiens) (UniProt Q05513); details: at 10 µM
T1 sequence (whole entry): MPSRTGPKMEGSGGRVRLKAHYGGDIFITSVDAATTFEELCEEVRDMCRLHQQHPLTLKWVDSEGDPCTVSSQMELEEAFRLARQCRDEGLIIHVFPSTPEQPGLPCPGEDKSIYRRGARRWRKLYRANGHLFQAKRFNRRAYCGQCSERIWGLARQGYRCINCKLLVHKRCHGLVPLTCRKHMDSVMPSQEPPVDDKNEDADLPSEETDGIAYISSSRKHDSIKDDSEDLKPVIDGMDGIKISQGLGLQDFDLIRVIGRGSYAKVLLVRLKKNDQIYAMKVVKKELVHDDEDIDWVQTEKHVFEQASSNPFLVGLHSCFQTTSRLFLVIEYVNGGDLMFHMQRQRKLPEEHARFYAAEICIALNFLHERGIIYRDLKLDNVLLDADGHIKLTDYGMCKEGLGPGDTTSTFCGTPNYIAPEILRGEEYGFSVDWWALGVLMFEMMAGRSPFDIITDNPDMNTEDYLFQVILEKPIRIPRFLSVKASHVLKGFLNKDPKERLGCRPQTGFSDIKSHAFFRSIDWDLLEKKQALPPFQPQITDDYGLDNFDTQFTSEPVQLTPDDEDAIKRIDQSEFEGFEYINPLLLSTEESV

[3] = biological target: Protein kinase C eta type (Homo sapiens) (UniProt P24723); details: at 1 µM
[4] = biological target: Protein kinase C eta type (Homo sapiens) (UniProt P24723); details: at 10 µM
[5] = biological target: Protein kinase C theta type (Homo sapiens) (UniProt Q04759); details: at 1 µM
[6] = biological target: Protein kinase C theta type (Homo sapiens) (UniProt Q04759); details: at 10 µM
[7] = biological target: T2, Serine/threonine-protein kinase D1 (Homo sapiens) (UniProt Q15139); details: at 1 µM
T2 sequence (whole entry): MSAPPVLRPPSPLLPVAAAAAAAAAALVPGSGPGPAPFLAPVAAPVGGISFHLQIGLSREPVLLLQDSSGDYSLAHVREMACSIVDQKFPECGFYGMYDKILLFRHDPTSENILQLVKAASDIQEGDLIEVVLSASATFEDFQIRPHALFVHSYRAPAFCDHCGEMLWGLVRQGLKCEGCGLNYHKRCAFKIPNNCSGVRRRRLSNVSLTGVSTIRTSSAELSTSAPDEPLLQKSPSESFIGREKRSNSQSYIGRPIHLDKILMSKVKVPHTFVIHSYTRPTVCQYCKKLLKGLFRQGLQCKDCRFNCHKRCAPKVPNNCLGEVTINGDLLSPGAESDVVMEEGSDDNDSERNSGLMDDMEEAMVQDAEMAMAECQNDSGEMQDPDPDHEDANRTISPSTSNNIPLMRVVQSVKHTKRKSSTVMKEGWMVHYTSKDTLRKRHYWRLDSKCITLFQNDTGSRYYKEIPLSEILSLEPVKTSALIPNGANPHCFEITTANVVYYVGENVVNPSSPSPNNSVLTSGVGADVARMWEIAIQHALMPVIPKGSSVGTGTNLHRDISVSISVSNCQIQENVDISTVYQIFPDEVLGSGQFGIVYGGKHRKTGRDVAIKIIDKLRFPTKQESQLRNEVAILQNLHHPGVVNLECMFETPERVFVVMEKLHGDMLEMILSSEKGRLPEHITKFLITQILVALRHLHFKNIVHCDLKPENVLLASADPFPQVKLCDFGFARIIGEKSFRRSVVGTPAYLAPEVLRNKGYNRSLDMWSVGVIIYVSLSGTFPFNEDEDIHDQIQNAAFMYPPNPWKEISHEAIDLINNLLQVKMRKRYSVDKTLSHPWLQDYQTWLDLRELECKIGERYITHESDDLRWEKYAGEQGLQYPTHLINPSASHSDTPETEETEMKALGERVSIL

[8] = biological target: T2, Serine/threonine-protein kinase D1 (Homo sapiens); details: at 10 µM
[9] = biological target: T3, Protein kinase C iota type (Homo sapiens) (UniProt P41743); details: at 1 µM
T3 sequence (whole entry): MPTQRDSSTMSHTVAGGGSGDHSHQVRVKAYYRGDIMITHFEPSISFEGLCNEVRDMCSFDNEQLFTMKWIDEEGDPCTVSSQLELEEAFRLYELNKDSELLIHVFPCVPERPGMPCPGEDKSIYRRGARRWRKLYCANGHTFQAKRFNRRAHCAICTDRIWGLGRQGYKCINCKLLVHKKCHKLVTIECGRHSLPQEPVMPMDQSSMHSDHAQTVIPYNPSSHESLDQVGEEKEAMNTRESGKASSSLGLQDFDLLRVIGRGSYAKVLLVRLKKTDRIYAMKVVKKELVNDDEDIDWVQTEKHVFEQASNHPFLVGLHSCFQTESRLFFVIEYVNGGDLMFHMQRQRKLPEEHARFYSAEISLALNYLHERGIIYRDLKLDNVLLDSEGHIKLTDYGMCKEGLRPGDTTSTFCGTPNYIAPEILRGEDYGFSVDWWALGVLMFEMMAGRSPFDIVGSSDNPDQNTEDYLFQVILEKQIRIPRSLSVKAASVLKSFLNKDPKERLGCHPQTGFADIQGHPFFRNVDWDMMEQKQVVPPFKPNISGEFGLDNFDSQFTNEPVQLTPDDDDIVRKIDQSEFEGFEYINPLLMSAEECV

[10] = biological target: T3, Protein kinase C iota type (Homo sapiens); details: at 10 µM

Chain of Protein kinase C eta type (Homo sapiens) (P24723 whole entry): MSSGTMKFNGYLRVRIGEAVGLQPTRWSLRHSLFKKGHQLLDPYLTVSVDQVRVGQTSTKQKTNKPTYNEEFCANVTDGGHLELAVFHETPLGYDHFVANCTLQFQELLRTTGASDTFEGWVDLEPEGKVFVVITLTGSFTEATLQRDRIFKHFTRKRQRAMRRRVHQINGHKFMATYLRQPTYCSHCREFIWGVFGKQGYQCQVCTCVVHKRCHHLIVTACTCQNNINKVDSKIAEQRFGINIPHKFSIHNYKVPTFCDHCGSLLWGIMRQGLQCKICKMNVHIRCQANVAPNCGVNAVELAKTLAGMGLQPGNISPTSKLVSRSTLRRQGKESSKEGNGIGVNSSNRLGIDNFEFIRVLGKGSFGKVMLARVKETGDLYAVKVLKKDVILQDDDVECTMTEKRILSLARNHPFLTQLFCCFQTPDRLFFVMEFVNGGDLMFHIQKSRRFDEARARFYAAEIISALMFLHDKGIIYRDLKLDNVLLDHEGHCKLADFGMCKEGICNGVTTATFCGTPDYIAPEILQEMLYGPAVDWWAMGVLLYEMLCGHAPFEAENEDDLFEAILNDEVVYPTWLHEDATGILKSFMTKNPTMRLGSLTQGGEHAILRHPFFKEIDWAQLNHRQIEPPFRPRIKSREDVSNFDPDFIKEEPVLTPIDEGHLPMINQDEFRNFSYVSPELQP
Chain of Insulin-like growth factor 1 receptor (Homo sapiens) (P08069 31-736 limits assumed): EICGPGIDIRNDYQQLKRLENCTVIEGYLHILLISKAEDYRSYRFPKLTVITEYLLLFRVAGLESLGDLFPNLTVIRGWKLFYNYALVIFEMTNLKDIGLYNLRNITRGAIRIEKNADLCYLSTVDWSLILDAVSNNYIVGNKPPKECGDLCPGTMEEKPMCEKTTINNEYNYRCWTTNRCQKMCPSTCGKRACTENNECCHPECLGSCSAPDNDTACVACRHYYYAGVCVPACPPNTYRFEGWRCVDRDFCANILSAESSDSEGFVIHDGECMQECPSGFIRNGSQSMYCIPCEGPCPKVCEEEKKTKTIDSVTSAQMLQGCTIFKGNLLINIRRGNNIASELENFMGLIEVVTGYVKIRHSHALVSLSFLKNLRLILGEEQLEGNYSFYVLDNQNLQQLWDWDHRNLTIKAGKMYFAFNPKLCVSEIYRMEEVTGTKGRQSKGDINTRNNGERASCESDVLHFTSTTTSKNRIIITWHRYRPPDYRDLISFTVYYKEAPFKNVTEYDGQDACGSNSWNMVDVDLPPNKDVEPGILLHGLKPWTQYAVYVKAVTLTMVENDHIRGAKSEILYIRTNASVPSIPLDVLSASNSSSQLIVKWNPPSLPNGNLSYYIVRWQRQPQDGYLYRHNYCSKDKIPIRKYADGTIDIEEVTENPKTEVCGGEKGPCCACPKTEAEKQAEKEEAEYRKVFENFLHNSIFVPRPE
Chain of Insulin-like growth factor 1 receptor (Homo sapiens) (P08069 741-1367 limits assumed): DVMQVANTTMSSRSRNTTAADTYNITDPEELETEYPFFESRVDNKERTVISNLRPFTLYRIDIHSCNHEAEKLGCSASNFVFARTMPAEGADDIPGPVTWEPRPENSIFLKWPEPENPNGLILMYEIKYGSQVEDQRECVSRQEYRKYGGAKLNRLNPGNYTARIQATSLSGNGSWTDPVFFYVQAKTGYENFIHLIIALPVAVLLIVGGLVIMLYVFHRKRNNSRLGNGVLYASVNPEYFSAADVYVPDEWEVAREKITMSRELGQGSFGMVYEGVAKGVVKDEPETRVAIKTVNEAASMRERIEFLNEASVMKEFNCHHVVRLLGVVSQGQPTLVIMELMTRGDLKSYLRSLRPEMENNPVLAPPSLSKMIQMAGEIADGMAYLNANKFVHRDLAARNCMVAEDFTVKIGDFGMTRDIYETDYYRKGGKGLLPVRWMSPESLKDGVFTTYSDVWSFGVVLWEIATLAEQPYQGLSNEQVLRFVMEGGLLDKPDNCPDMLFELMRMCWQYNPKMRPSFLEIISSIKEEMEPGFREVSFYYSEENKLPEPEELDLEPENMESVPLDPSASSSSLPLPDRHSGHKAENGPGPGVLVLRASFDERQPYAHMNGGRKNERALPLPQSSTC
Chain of Protein kinase C theta type (Homo sapiens) (Q04759 whole entry, looked up): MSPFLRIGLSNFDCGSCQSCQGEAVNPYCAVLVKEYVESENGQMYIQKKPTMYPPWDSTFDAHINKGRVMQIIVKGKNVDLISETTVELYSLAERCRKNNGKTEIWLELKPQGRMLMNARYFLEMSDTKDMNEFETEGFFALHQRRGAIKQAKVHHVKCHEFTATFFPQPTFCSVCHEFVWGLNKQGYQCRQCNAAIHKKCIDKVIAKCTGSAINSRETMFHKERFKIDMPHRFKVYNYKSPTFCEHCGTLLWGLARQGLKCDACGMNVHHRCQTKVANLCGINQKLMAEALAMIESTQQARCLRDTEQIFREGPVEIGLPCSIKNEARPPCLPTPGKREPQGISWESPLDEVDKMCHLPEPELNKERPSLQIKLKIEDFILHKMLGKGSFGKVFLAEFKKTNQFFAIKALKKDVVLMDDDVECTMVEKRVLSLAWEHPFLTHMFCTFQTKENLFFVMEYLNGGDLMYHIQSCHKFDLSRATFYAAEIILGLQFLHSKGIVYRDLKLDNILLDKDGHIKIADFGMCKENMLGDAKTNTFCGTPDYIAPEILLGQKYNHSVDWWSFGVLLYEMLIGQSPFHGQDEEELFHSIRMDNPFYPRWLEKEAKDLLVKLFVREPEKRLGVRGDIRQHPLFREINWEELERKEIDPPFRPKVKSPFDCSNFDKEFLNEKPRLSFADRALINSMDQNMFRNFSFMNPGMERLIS

Row | Compound | residual activity [1] | residual activity [2] | residual activity [3] | residual activity [4] | residual activity [5] | residual activity [6] | residual activity [7] | residual activity [8] | residual activity [9] | residual activity [10]
1 | N/C(=N\[N+](=O)[O-])N/N=C\c1ccc(-c2cccc([N+](=O)[O-])c2)o1 | 76% | 98% | 84% | 83% | – | – | – | – | – | –
2 | O=C1NC(=O)c2c1c1c3ccccc3n3c1c1c2c2ccccc2n1C1CCC3O1 | – | – | 89% | 81% | 7% | 13% | 87% | 49% | – | –
3 | O=[N+]([O-])/C=C/c1ccc2c(c1)OCO2 | 121% | 114% | 100% | 72% | 95% | 93% | 91% | 88% | 93% (inactive) | 76%
4 | O=c1[nH]c2ccccc2n1C1CCN(Cc2ccc(-c3nc4cc5[nH]cnc5cc4nc3-c3ccccc3)cc2)CC1 | 39% | 97% | 120% | 83% | 104% | 109% | 96% | 97% | 87% (inactive) | 90%
5 | CC(C)(C)c1cc(C=C(C#N)C#N)cc(Br)c1O | 101% | 101% | – | – | 103% | 75% | 98% | 117% | 107% (inactive) | –
6 | COc1cc(OC)c(/C=C2\C(=O)Nc3ccccc32)c(OC)c1 | 133% | – | 94% | 94% | 85% | 90% | 84% | 90% | – | –
7 | O=C1Nc2ccc3ncsc3c2/C1=C/c1c[nH]cn1 | 68% | 53% | 23% | 5% | 49% | 10% | 5% | 4% | 85% (inactive) | 73%
8 | CC(C)[C@H](CO)Nc1nc(Nc2cccc(Cl)c2)c2ncn(C(C)C)c2n1 | 136% | 117% | 100% | 90% | 70% | 26% | 81% | 86% | – | –
9 | COC(=O)[C@@]1(O)C[C@H]2O[C@]1(C)n1c3ccccc3c3c4c(c5c6ccccc6n2c5c31)C(=O)NC4 | 14% | 8% | 36% | 7% | 10% | 5% | 1% | 0% | 107% (inactive) | 69%
10 | CCc1nc(-c2ccc(OC)cc2)[nH]c1-c1ccncc1 | 128% | 104% | 105% | 73% | 108% | 105% | – | – | 107% (inactive) | 105%
11 | O=C1c2ccccc2-c2nc3nnnn3nc21 | 83% | 108% | 117% | 83% | – | – | 104% | 106% | – | –
12 | COc1ccc2c(c1)/C(=C/c1cnc[nH]1)C(=O)N2 | 128% | – | – | – | – | – | – | – | – | –
13 | COc1cc2ncnc(Nc3ccc(OCc4ccccc4)cc3)c2cc1OC | 129% | 108% | 109% | 97% | 124% | 114% | 93% | 113% | 95% (inactive) | 68%
14 | CCn1cnc2c(Nc3cccc(Cl)c3)nc(N[C@@H]3CCCC[C@@H]3N)nc21 | 123% | – | 93% | 80% | 71% | 23% | 97% | 61% | – | –
15 | C[S+]([O-])c1ccc(-c2nc(-c3ccc(F)cc3)c(-c3ccncc3)[nH]2)cc1 (stereo unspecified) | 117% | 111% | 79% | 77% | 105% | 104% | 123% | 66% | 105% (inactive) | 101%
16 | c1cc(-c2cnn3cc(-c4ccc(OCCN5CCCCC5)cc4)cnc23)ccn1 | 143% | – | 106% | – | – | – | – | 54% | – | 86%
17 | COc1ccc2c(c[n+](C)c3c4cc5c(cc4ccc23)OCO5)c1OC | 131% | 75% | – | – | 90% | 66% | 110% | 61% | 98% (inactive) | 81%
